Key:
Type in all cases: functional
Plasmodium falciparum [1] = experiment: GSK_TCMDC: Inhibition of Plasmodium falciparum 3D7 in whole red blood cells, using parasite LDH activity as an index of growth. Test compounds present at 2uM
Plasmodium falciparum [2] = experiment: GSK_TCMDC: Inhibition of Plasmodium falciparum Dd2 in whole red blood cells, using parasite LDH activity as an index of growth. Test compounds present at 2uM
HepG2 = experiment: GSK_TCMDC: Percent inhibition of human HepG2 cell line. Test compounds present at 10uM.

SMILES | Inhibition (Plasmodium falciparum [1]) | Inhibition (Plasmodium falciparum [2]) | Inhibition (HepG2)
CN(C(=O)c1cc2c(-c3cncnc3)cccc2[nH]1)c1ccccc1 | 92% | 99% | 1%
CC(=O)Nc1cc(C(=O)Nc2cccc(-c3cccc(-c4nc5cc(C(F)(F)F)ccc5[nH]4)c3)c2)ccc1C | 97% | 43% | 56%
c1ccc(COc2ccc(Cn3ccc(-c4ccc(-n5ccnc5)cc4)n3)cc2)cc1.c1ccc(COc2ccc(Cn3nccc3-c3ccc(-n4ccnc4)cc3)cc2)cc1 | 94% | 67% | 2%
CN1CCN(c2ccc(Nc3nc(N)c4ccn(C5CCC5)c4n3)cc2)CC1.O=C(O)C(F)(F)F | 93% | 47% | 0%
COc1cccc(C(=O)Nc2ccc(Nc3nc(C)cc(N(C)C)n3)cc2)c1 | 92% | 33% | 1%
COc1ccc2nccc([C@@H](O)CN3CCC(NCc4cc5c(Cl)cccc5[nH]4)CC3)c2c1.O=C(O)C(=O)O | 100% | 74% | 40%
CCc1ccc(NC(=O)c2ccc(CN3CCCN(Cc4ccc(C)s4)CC3)cc2)cc1.O=C(O)C(F)(F)F | 87% | 0% | 48%
Cl.O=C(/C=C/c1cccc(Cl)c1)Nc1ccc2nc(CN3CCCC3)ccc2c1 | 99% | 42% | 47%
CN(C)CC1CCCN1Cc1ccccc1-c1cnn(C)c(=O)c1Oc1cccc(C#N)c1.O=C(O)C(F)(F)F (stereo not drawn) | 92% | 15% | 26%
COc1ccc2nccc(N3CCC(NCCNCc4ccc5c(n4)NC(=O)CS5)C3)c2n1.Cl (stereo not drawn) | 100% | 5% | 0%
COc1cccc(OC2CCN(C(=O)c3ccc(-c4ccc(N5CCCC5=O)cc4C)cc3)CC2)c1 | 85% | 80% | 42%
Cc1c(C2CCN(CCCCNC(=O)c3ccc(-c4ccc(C#N)cc4)cc3)CC2)c2ccccc2n1CCO | 96% | 99% | 28%
CC(C)CCNC(=N)Nc1ccc(OCCCCCOc2ccc(NC(=N)NCCC(C)C)cc2)cc1 | 85% | 67% | 14%
NCCC(=O)Nc1ccc(-c2cnc3[nH]cc(-c4ccc(C(=O)O)cc4)c3c2)cn1.O=C(O)C(F)(F)F | 99% | 67% | 0%
Cn1c(N)c(C(=O)CSc2ncc(-c3ccc(F)cc3)n2Cc2ccccc2)c(=O)n(C)c1=O | 88% | 66% | 11%
c1ccc2oc(-c3cc4ccncc4cc3OC3CCNCC3)cc2c1 | 100% | 96% | 11%
CN(C)CCCNCc1ccc(-c2ccc(C(F)(F)F)cc2)cc1 | 96% | 35% | 30%
O=C(NCCCCN1CC=C(c2ccc3c(c2OCc2ccccc2)CCCC3)CC1)c1ccc(-c2ccc(C(F)(F)F)cc2)cc1 | 97% | 82% | 19%
Oc1ccc2[nH]c(-c3cccc(F)c3)nc2c1CN1CCC(O)(c2ccccc2)CC1 | 97% | 72% | 21%
O=S(=O)(Nc1cccc(CCN2CCCCC2CCN2CCCC2)c1)c1ccc(-c2ccccc2)cc1 (stereo not drawn) | 99% | 5% | 31%
Nc1cccc(CNCc2ccc(-c3ccc(-c4nc5ccccc5[nH]4)s3)cc2)c1.O=C(O)C(F)(F)F | 100% | 93% | 12%

SMILES | Inhibition (Plasmodium falciparum [1]) | Inhibition (Plasmodium falciparum [2]) | Inhibition (HepG2)
COc1ccc(CNC(=O)NC2CCN(c3ccnc(Nc4ccc(F)cc4)n3)CC2)cc1 | 87% | 4% | 16%
COc1ccc(C=Cc2cc(=N)c3ccccc3[nH]2)cc1Br | 100% | 88% | 55%
Cc1cc(NC(=O)NCCN2CCC(NC(=O)c3ccc(Cl)cc3)CC2)c2ccccc2n1 | 90% | 54% | 0%
CCOC(=O)c1c(C)n(-c2ccccc2)c2ccc(OC(=O)c3ccc(S(=O)(=O)N(CC)CC)cc3)cc12 | 94% | 63% | 0%
Cc1ccc2sc(N3CCN(C(=O)c4ccc([N+](=O)[O-])o4)CC3)nc2c1C | 90% | 86% | 0%
Cc1cc(NCc2ccccc2)nc(NCc2ccccc2)n1 | 91% | 18% | 21%
Nc1cc(-c2ccc(Br)cc2O)nc2ccccc12 | 100% | 50% | 23%
Cc1ccccc1CNc1noc(-c2c(F)cccc2Cl)n1 | 97% | 90% | 14%
Br.CC1(C)NC(N)=NC(=N)N1OCCOc1ccc(Cc2ccccc2)cc1 | 94% | 26% | 62%
COc1ccc2nccc([C@@H](O)CN3CCC(NCc4nc5c(cc4F)SCC(=O)N5)C(F)C3)c2c1.Cl (stereo partly drawn) | 95% | 49% | 9%
FC(F)(F)c1ccc2[nH]ccc(=NN=Cc3cccnc3)c2c1 | 100% | 40% | 0%
O=C(Nc1cccc(N2CCC(NCCCc3ccncc3)CC2)c1)c1cccc(C(F)(F)F)c1 | 96% | 50% | 11%
CC1CCN(CC[C@H]2CCCN2S(=O)(=O)c2cccc(NC(=O)c3cc4ccccc4s3)c2)CC1 | 97% | 41% | 28%
O=C(O)C(F)(F)F.O=S(=O)(NCCN1CCCC1)c1cccc(-c2cccc(CNCc3ccsc3)c2)c1 | 100% | 55% | 69%
COc1ccc(CN(C)CCCOc2ccc(NC(=O)c3cccc4c(=O)c5cccc(C)c5[nH]c34)cc2)cc1OC | 96% | 62% | 3%
O=C(Nc1cccc(F)c1)N(Cc1ccc(-c2cccc(CN3CCNCC3)c2)cc1)C1CCN(Cc2ccccc2)CC1.O=C(O)C(F)(F)F | 97% | 54% | 13%
Br.CCCCCCCn1c2c(c(=N)c3c1CCC3)CCCC2 | 98% | 98% | 46%
COc1ccc2nccc([C@@H](O)CN3CCC(NCc4ccc5cccc(O)c5n4)CC3)c2n1.CS(=O)(=O)O | 94% | 13% | 8%
CN1CCCN(Cc2ccc(-c3cccc(NC(=O)c4ccc(C#N)cc4)c3)cc2)CC1.O=C(O)C(F)(F)F | 100% | 26% | 29%
Nc1cccc(CNCc2cccc(-c3ccc(-c4nc5cc(C(F)(F)F)ccc5[nH]4)cc3)c2)c1.O=C(O)C(F)(F)F | 100% | 98% | 6%
Cc1ccccc1CNc1nccc(NCCC(=O)Nc2ccccc2)n1.O=C(O)C(F)(F)F | 90% | 15% | 16%

SMILES | Inhibition (Plasmodium falciparum [1]) | Inhibition (Plasmodium falciparum [2]) | Inhibition (HepG2)
CC(C)c1ncc(-c2ccncc2)c(C2CCC(CNC(=O)c3ccncc3)CC2)n1 (stereo not drawn) | 85% | 49% | 0%
CCCCCCCC1=NN2C(=N)C(=Cc3cc(Br)c(OCc4ccc(F)cc4)c(OCC)c3)C(=O)N=C2S1 | 95% | 0% | 4%
Cl.Ic1cc(CNC2CCCCC2)ccc1OCc1cccc(COc2ccc(CNC3CCCCC3)cc2I)c1 | 93% | 34% | 0%
Cc1ccc2[nH]c([N-]C#N)nc2c1.[Na+] | 96% | 0% | 7%
CCn1c(-c2nonc2N)nc2c(-c3cccc(NC(=O)Nc4ccccc4Cl)c3)ncc(OCCCN)c21.O=C(O)C(F)(F)F | 99% | 74% | 2%
COc1ccccc1N1CCN(C(C(=O)NCc2ccc(C)cc2)c2ccc(C)cc2)CC1 (stereo not drawn) | 92% | 79% | 12%
CCNc1cc(C(=O)N[C@@H](Cc2ccccc2)[C@H](O)CNC(C)C)cc(N2CC(c3ccccc3)CCS2(=O)=O)c1 (stereo partly drawn) | 98% | 99% | 0%
O=C(c1ccccc1NN=C1C(=O)N(c2ccccc2)N=C1c1ccccc1)N1CCOCC1 | 97% | 2% | 0%
Cc1cccc2nc(-c3ccc(-c4cccc(CN5CC(C)OC(C)C5)c4)s3)[nH]c12.O=C(O)C(F)(F)F (stereo not drawn) | 98% | 79% | 6%
NC(=O)c1cccc(CN2Cc3ccccc3OC3(CCN(Cc4c[nH]c5cnccc45)CC3)C2)c1.O=C(O)C(F)(F)F | 94% | 2% | 9%
O=C(Nc1cccc(CN2CCN(Cc3ccc(O)cc3)CC2)c1)c1cc2ccccc2o1.O=C(O)C(F)(F)F | 81% | 12% | 8%
O=C(CCN(Cc1ccco1)c1nc(-c2ccc(F)cc2)nc2ccccc12)NC1CC1 | 94% | 54% | 0%
CN(C)CCNCc1ccc(-c2ccc3c(Nc4ccc(Cl)cc4F)ccnc3c2)o1 | 99% | 100% | 14%
CC(C)(C)Nc1nc(Nc2cccc([N+](=O)[O-])c2)nc(-n2ccnc2)n1 | 98% | 41% | 10%
COc1cc2c(cc1S(=O)(=O)c1ccc(NC(=O)c3ccc4ccccc4c3)cc1)CCN(C)CC2 | 99% | 28% | 2%
CN1CC[C@@H](Oc2cc(CNC(=O)c3ccc(-c4ccc(Cl)cc4)s3)ccc2C(F)(F)F)C1.Cl | 93% | 64% | 40%
COc1cc2nc(NCCc3ccccc3)nc(NCCCc3ccccc3)c2cc1OC | 100% | 100% | 21%
O=C(Nc1ccc(N2CCNCC2)nc1)c1oc(-c2ccccc2)nc1C(F)(F)F | 100% | 62% | 7%
CCOC(=O)NC1=NC(C)(C)N(OCCCOc2cc(Cl)c(Cl)cc2Cl)C(NC(=O)OCC)=N1 | 91% | 97% | 63%

From ChEMBL document CHEMBL1157539, “Thousands of chemical starting points for antimalarial lead identification” (Nature, 2010)
